# Reference: the supplement of paper PMC8726507
# Unmarked numbers belong to inactive results.
# System: Plasmodium falciparum NF54-HGL (transmission to Anopheles stephensi)
# Assay: percentage of barcode signal found in uninfected mosquitoes (transmission-blocking activity); higher = stronger blocking of transmission to mosquito, active = 80 or more
# Conditions: gametocyte preincubation time 24 h, readout time post-feed 8 days
# Protocol: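 The mixture was fed to Anopheles stephensi in 96-well plates as blood meals tagged with DNA-barcoded Asaia bacteria. Eight days later, mosquitoes were classed infected or uninfected by luminescence (mean + 5 SD of unfed controls). Barcodes were quantified by Luminex MagPlex-TAG in the pooled uninfected and infected Asaia cultures, background-corrected, and the score is % of barcode signal in uninfected mosquitoes = 100*Iu/(Iu+Ii).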
Compound,percentage of barcode signal found in uninfected mosquitoes (10 µM),percentage of barcode signal found in uninfected mosquitoes (20 µM)
COc1ccc(N(CCc2cccc(C)n2)C(=O)C2CCCCC2)cc1,29.5%,–
COc1cccc(-c2cc3c(Nc4cccnc4)nccc3[nH]2)c1,–,29%
CCOc1ccc(-c2nc(CNCCc3ccc(F)cc3)cs2)cc1,–,41.8%
O=C(c1ccc(F)cc1)N(CCNc1ccccc1)c1ccccc1,–,7.39%
CC(=O)N1CCc2cc3nc(C)cc(C)c3cc21,–,5.33%
FC(F)(F)c1cccc(-c2nc3c(NCc4ccncc4)nccc3[nH]2)c1,–,2.48%
Cc1ccc(NC(=O)c2nc[nH]c2C(=O)Nc2nc3ccccc3[nH]2)c(C)c1,73.8%,–
CCOC(=O)c1c(NC(=O)c2c(F)c(F)c(F)c(F)c2F)sc(C(N)=O)c1C,–,60.8%
CNC(=O)C1Cc2ccccc2N1C(=O)Cc1ccc(F)cc1 (configuration not stated),27.5%,–
CCC(Sc1nc2ccccc2o1)C(=O)Nc1nnc(C)s1 (configuration not stated),–,-0.757%
CNc1nnc(Sc2cnn(-c3ccccc3)c(=O)c2Cl)s1,76.3%,–
COc1cc(C2=NCCN2)ccc1-c1cn(-c2cccc(C3=NCCN3)c2)nn1,–,46%
CCN(CC)S(=O)(=O)c1ccc(C(=O)Nc2cc(C)nn2-c2nc(C)c(C)c(=O)[nH]2)cc1,–,66.7%
COc1ccc(Cn2cnc3c(-c4ccco4)nc(Cl)nc32)cc1,–,21.6%
Clc1ccc(Cl)c(CO[C@H]2CCCC[C@@H]2n2ccnc2)c1,–,19.9%
CC(C)(C)OC(=O)N1CCN(c2nccc(-c3ccc(-c4ccc(Cl)cc4)s3)n2)CC1,20.6%,–
COc1cc(C2=NCCN2)cc2cc(-c3ccc(C4=NCCN4)cc3)oc12,–,95.1% (active)
COc1ccc(C2=NCCN2)cc1-c1cn(-c2cccc(C3=NCCN3)c2)nn1,–,16.8%
N=C(N)Nc1ccc(-c2ccc(-c3ccc(N=C(N)N)c(Cl)c3)o2)cc1Cl,101% (active),–
CCN(CC)CCCN1CCN(C(=O)c2cccc(-c3noc(C(F)(F)F)n3)c2)CC1,–,64.3%
CN1CCC(NCc2cccc(-c3ccc(S(=O)(=O)NCc4ccccc4)cc3)c2)CC1,–,98.6% (active)
O=C(NCc1nnc2n1CCCCC2)c1ccc(-c2ccc(F)cc2)o1,-11%,–
